Assay results reported in PubChem BioAssay AID2315 (National Center for Advancing Translational Sciences (NCATS), 2010).
Among all 290,000 compounds or so, about 27,000 (9.3%) were called active. For the sample, actives were picked, then their nearest neighbours and some compounds at random. Values without a mark were called inactive. Cut-off read from the data, not from the text of the source: active = inhibition mostly above about 28% (no sharp cut-off); inactive = mostly below about 43%.

Assay: A qHTS for Small Molecule Inhibitors of Shiga Toxin; note: 0% is about no effect
Conditions: Vero cells, Shiga toxin protein synthesis inhibition reporter; at 38.7 µM, stronger effect = higher value
Work on `Cn1ncc(Br)c1C(=O)NC1CCCC1` yielded an inhibition of -7.94%. For `COc1ccc(N(CCC#N)S(=O)(=O)c2ccc(Cl)cc2)cc1`, the inhibition was 42.6% (active). `Nc1ccc(S(=O)(=O)Nc2nccc(/C=C/c3ccc(Br)s3)n2)cc1` gave an inhibition of 2.79%. With `Cc1nc(C(=O)Nc2ccc(Cl)cc2)sc1C1(C)CC(c2ccccc2)=NO1` (stereo not given) the inhibition was -2.44%. With `COc1ccc(C2/C(=C(/O)c3ccc4c(c3)CC(C)O4)C(=O)C(=O)N2Cc2ccncc2)cc1` (stereo not given) the inhibition was 21.4%. In the case of `COC(=O)/C(C#N)=C/c1occc1C`, the inhibition is reported as -2.66%. `CCOc1ccc(C(C(=O)NC2CCCC2)N(C(=O)c2snc(C(N)=O)c2N)C2CCCC2)cc1` (stereo not given) showed an inhibition of 12.4%. Work on `Cc1ccc(S(=O)(=O)N(C)CC(=O)OCC(=O)Nc2ccccc2)cc1` yielded an inhibition of 10.4%. Work on `c1ccc(Nc2nc(N3CCOCC3)c3ccccc3n2)cc1` yielded an inhibition of -9.05%. Work on `COc1ccccc1C(=O)Nc1ccc(OCc2nnc3c4ccccc4c(C)nn23)cc1` yielded an inhibition of 6.17%. In the case of `CC(C)(C)OC(=O)NC(Cc1ccccc1)C(=O)NC(CSC1CCCCO1)C(=O)NN` (stereo not given), the inhibition is reported as -14.3%. For `NS(=O)(=O)c1ccc(NC(=S)NNC(=O)c2cccs2)cc1`, the inhibition was 107% (active). With `COc1ccc(NC(=O)CCN2CCCC2)c(OC)c1` the inhibition was -1.84%. `CC1(C)Cc2ccccc2-c2[nH]c(=S)[nH]c(=O)c21` showed an inhibition of -5.22%. `O=C(NCc1cccnc1)C12CC3CC(CC(C3)C1)C2` gave an inhibition of 11.5%. For `COc1ccc(CNC(=O)C(C)n2nc(C)c3c(C)n(-c4ccccc4)nc3c2=O)c(OC)c1` (stereo not given), the inhibition was -6.6%. With `COc1ccc2nc(NC(=O)c3ccc(Br)s3)sc2c1` the inhibition was 51.2% (active). For `COc1ccc(C2C3=C(CCCC3=O)N(CC(=O)O)C3=C2C(=O)CCC3)cc1`, the inhibition was 14.1%. In the case of `CCN1C(=O)/C(=C2\SC(N3CCCCC3)=NC2=O)c2ccccc21`, the inhibition is reported as 52.1% (active). Work on `Cc1ccc(NS(=O)(=O)c2cc3c(cc2C)NC(=O)CO3)cc1` yielded an inhibition of -3.52%. Work on `COc1ccccc1CNC(=O)[C@@H]1CCCN1C(=O)[C@@H]1Cc2ccccc2CN1C(=O)OC(C)(C)C` yielded an inhibition of -9.37%. With `Cc1nn(-c2ccc([N+](=O)[O-])cc2)c(N)c1-c1ccccc1` the inhibition was 86.7% (active). In the case of `CCCc1nc2ccccc2c(=O)n1NC(=O)c1c(O)c2ccccc2[nH]c1=O`, the inhibition is reported as 110% (active). Work on `CCCCCNC(=O)C1c2ccccc2Oc2ccccc21` yielded an inhibition of -12.3%. `CC(C)(C)c1cc(C(=O)NCc2cccnc2)ccn1` gave an inhibition of -3.32%. With `Cc1ccc(C(=O)c2ccc(N3CCN(C)CC3)c([N+](=O)[O-])c2)cc1` the inhibition was 76.3% (active). Compound `O=C(NC1CC1)c1cccc(Br)c1` has an inhibition of 23.6%. `O=S(=O)(NCCCCCCNS(=O)(=O)c1c(F)cccc1F)c1ccc2c(c1)OCCO2` gave an inhibition of -3.9%. In the case of `COc1ccc(NC(=O)CNC(=O)Cn2ccc3ccccc3c2=O)c(OC)c1`, the inhibition is reported as -5.3%. With `COc1cccc(OCCOc2cccc(/C=N/n3cnnc3)c2)c1` the inhibition was 41.7% (active). Work on `Cc1ccc(S(=O)(=O)NCC2CCC(C(=O)N3CCOCC3)CC2)cc1` (stereo not given) yielded an inhibition of -3.33%. Compound `Cc1ccc(S(=O)(=O)NC2CCCCCC2)cc1C(N)=O` has an inhibition of -3.95%. Work on `Cc1nnc(SCc2cccc(Cl)c2)n(N)c1=O` yielded an inhibition of -4.93%. For `Cc1c(C)c2ccc(OCC(=O)N3CCN(c4cccc(Cl)c4)CC3)cc2oc1=O`, the inhibition was -20.7%. In the case of `O=[N+]([O-])c1ccccc1N/N=C1\CCc2ccccc21`, the inhibition is reported as 50.9% (active). For `COc1ccc2nc(SCc3ccccc3)nc(C)c2c1`, the inhibition was 70.1% (active). Compound `COc1ccc(CCNCc2c(-c3ccccc3)n(C)c3ccccc23)cc1` has an inhibition of 11.5%. Work on `COc1cc(OC)c(OC)cc1CN1CCN(C(=O)c2cccc3ccccc23)CC1` yielded an inhibition of -8.18%. For `COc1ccccc1-n1c(SCC(=O)Nc2cccc(C(=O)O)c2)nnc1-c1ccccc1O`, the inhibition was 6.46%. Compound `Cc1cc(C(=O)Nc2c(C)n(C)n(-c3ccccc3)c2=O)cs1` has an inhibition of -6.98%. `CC(O)C(NS(=O)(=O)c1ccc(Cl)cc1)C(=O)OCc1cc([N+](=O)[O-])cc2c1OCOC2` (stereo not given) showed an inhibition of -12.1%. For `CCc1ccc(NC(=O)CN2C(=O)COc3ccc(S(=O)(=O)N4CCCC4)cc32)cc1`, the inhibition was -5.17%. Compound `Cc1cccc(OCC(=O)NCC(=O)N/N=C/c2ccc(N(C)C)cc2)c1` has an inhibition of -12.5%. Work on `CCOC(=O)CSc1nc2ccc(C)cc2n2cnnc12` yielded an inhibition of 9.64%. With `CS(=O)(=O)C1=NN2C(=N)/C(=C\c3ccc(OCCOc4ccccc4)cc3)C(=O)N=C2S1` the inhibition was 13.4%. Work on `COc1cccc(CNC(=O)Cn2c(=O)oc3cc(S(=O)(=O)N4CCCCC4)ccc32)c1` yielded an inhibition of -6.29%. Work on `Nc1ccc(-c2sc(N)nc2-c2ccccc2)cc1` yielded an inhibition of -12.4%. Compound `CCOC(=O)c1oc2c(CN3CCN(C)CC3)c(O)ccc2c(=O)c1-c1ccc(Br)cc1` has an inhibition of 15.8%. `Cn1c(Cc2cccs2)nnc1SCC(=O)Nc1ccccc1` gave an inhibition of -7.01%. `Cc1ccccc1C1=NC(C(F)(F)F)(C(F)(F)F)c2c(n(-c3ccc(F)cc3)c(=O)[nH]c2=O)N1` gave an inhibition of 2.62%. With `O=C(Nc1nonc1-c1ccc(Cl)cc1)c1ccco1` the inhibition was 6.78%. In the case of `CC(=O)c1sc(NC(=O)c2ccc(C)cc2)nc1C`, the inhibition is reported as 107% (active). In the case of `CC1=C(C(=O)OC2CCCCC2)C(c2ccccc2F)NC(=O)N1` (stereo not given), the inhibition is reported as 4.41%. In the case of `CN1C(=O)/C(=N/OC(=O)c2ccccc2Br)c2ccccc21`, the inhibition is reported as -3.77%. In the case of `CN1CCN(c2ccc(NC(=O)c3ccc4c(c3)OCCO4)cc2Cl)CC1`, the inhibition is reported as 77.9% (active). `COc1ccc(C(=O)N/N=c2\oc3ccccc3cc2C(N)=O)cc1` showed an inhibition of 55.8%. With `CCOc1c2ccc(C(=O)NCc3ccc4c(c3)OCO4)cc2nn1C` the inhibition was 9.39%. With `CNC(=O)[C@]1(C(F)(F)F)C[C@H](CCc2ccccc2)CCCO1` the inhibition was 32.4%. For `Cn1nnc2cc(C(=O)NCCC3=CCCCC3)ccc21`, the inhibition was 64.2% (active). With `CCN(CC)CCn1c(/N=C/c2cc(Br)ccc2O)nc2ccccc21` the inhibition was 26.3%. With `COc1ccccc1NC(=O)CCN1CCN(c2ccc(Cl)cc2)CC1` the inhibition was -2.18%. `O=C(c1cccs1)N1CCN(C(=O)N2CCOCC2)CC1` gave an inhibition of -6.78%. Compound `CCc1ccc(N2CC(O)=C(c3nc4ccccc4c(=O)[nH]3)C2=N)cc1` has an inhibition of 23.1%. With `CN(C(=O)c1cccc([N+](=O)[O-])c1)c1ccccc1C(=O)NCc1ccccc1` the inhibition was -10.6%. `COc1ccc(/C=C(\NC(=O)c2ccccc2)C(=O)NCCN2CCOCC2)cc1OC` gave an inhibition of 1.37%. For `COc1cc(OC)cc(-c2nnc(N(C)C(=O)c3ccncc3)s2)c1`, the inhibition was -6.02%. For `c1ccc(CSc2nnc(-c3ccco3)n2Cc2ccccc2)cc1`, the inhibition was 94.3% (active). `CC(=O)Nc1ccc(S(=O)(=O)Oc2ccc(Br)cc2C(=S)N2CCOCC2)cc1` showed an inhibition of -12.5%. `Fc1cccc(Cl)c1COc1ccc(-c2nnco2)cc1` gave an inhibition of 30.1%. `C/C(=N/OC(=O)c1ccc(Br)cc1)c1ccc(C)cc1` gave an inhibition of 6.54%. Work on `COc1ccc(Cl)cc1NC(=O)CN(C)C(=O)CCCc1c[nH]c2ccccc12` yielded an inhibition of -2.46%. For `O=C1c2ccccc2C(=O)c2c1cccc2N1CCN(CCO)CC1`, the inhibition was 75.3% (active). In the case of `CCOc1ccc(CCNC(=O)CCc2nnc3ccc(N4CCCC4)nn23)cc1OCC`, the inhibition is reported as -2.23%. In the case of `COc1ccc(N(CC(=O)NCCSCc2cccc(Cl)c2)S(C)(=O)=O)cc1`, the inhibition is reported as -2.69%. Work on `CCSc1nc2sc3c(c2c(=O)[nH]1)CC(C)(C)OC3` yielded an inhibition of 4.12%. For `O=C(NC1CCCCC1)c1cc(C2CC2)on1`, the inhibition was 108% (active). Work on `Cn1sc(NC(=O)c2ccccc2)nc1=O` yielded an inhibition of 33.6%. Work on `O=C(NC(=S)NC1CCCCC1)c1ccc(Cl)cc1` yielded an inhibition of -12.4%. Compound `CCCn1c(C(C)Nc2nc(-c3ccc(C)cc3)cs2)nc2cc(Cl)c(N3CCCCC3)cc21` (stereo not given) has an inhibition of -1.11%. In the case of `Cc1cc(NC(=O)COC(=O)c2ccc(F)c(S(=O)(=O)N3CCOCC3)c2)no1`, the inhibition is reported as -2.48%. `O=C(CNC(=O)COc1ccccc1)NCCc1ccccn1` gave an inhibition of -6.4%. With `O=C(COC(=O)c1ccc(O)cc1)Nc1nccs1` the inhibition was 28%. In the case of `CN(C)C(=O)Oc1ccc2c(c1)O/C(=C\c1ccccc1)C2=O`, the inhibition is reported as 62% (active). Compound `CCOC(=O)c1ccc(NC(=S)N2CCCC2)cc1` has an inhibition of 8.67%. For `CCOC(=O)C(C)n1cnc2c(nnn2-c2cccc(OC)c2)c1=O` (stereo not given), the inhibition was 41% (active). `CCN1CCN(C(=O)C2CCN(S(=O)(=O)c3cc(Cl)ccc3Cl)CC2)CC1` gave an inhibition of -5.92%. In the case of `Cc1ccc(C(=O)Cn2cc([N+](=O)[O-])nc2C)cc1`, the inhibition is reported as -7.99%. `COc1ccc(C(=O)C2CCCN(C(=O)c3cc(C)on3)C2)cc1F` (stereo not given) gave an inhibition of -1.62%. Compound `CCOc1ccc(N(C(=O)c2snc(C(N)=O)c2N)C(C(=O)NCC2CCCO2)c2c[nH]c3ccccc23)cc1` (stereo not given) has an inhibition of -13.1%. Compound `O=C(COc1ccccc1)Nc1ccc(C(=O)N2CCCC2)cc1` has an inhibition of 9.15%. For `CS(=O)(=O)c1sc2nc(-c3ccccc3)cc(-c3ccccc3)c2c1N`, the inhibition was -3.26%. For `CC(C)(C)c1ccc(NC(=O)NCc2ccco2)cc1`, the inhibition was 74.2% (active). Compound `O=C(NCc1ccco1)/C(=C\c1cccc([N+](=O)[O-])c1)NC(=O)c1ccco1` has an inhibition of 2.57%. In the case of `CC(=O)Oc1ccc(N(C(C)=O)S(=O)(=O)c2ccc3ccccc3c2)cc1Br`, the inhibition is reported as 33.2%. In the case of `CC(=O)Nc1ccc(S(=O)(=O)N(C)CC(=O)NCCC2=CCCCC2)cc1`, the inhibition is reported as -23.7%.
